According to PubChem BioAssay (NCATS):
Results filed as inconclusive are left out. Calls of active or inactive are those of the source. Unless noted, calls come from the whole dose curve; as a rule, active = well fitted curve in the direction sought with a large enough effect; inconclusive = small, poorly fitted or top-dose-only effect, or another doubt; inactive = no such curve, though single readings can be large; an effect the other way counts as inactive or inconclusive.

Experiments:
[1] = target: Calcium and integrin-binding protein 1 (Homo sapiens) (UniProt Q99828); test: Primary qHTS for Identification of Calcium Integrin Binding Protein 1 (CIB1) Competitor (AID 1508620);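 note: GST tagged CIB1 binding a fluorescein labelled alphaIIb integrin peptide tracer; top concentration of the series differs between compounds; % is set by controls: 0 for no effect and ±100 for the full control effect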
Outline: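 CIB1-GST (1 uM final) and compound incubated 15 min at room temperature before adding FITC-alphaIIb peptide tracer (100 nM final). Competition for binding read by fluorescence polarization (ex 480, em 540) after another 15 min at room temperature.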

[2] = Primary qHTS for small molecule stabilizers of the endoplasmic reticulum resident proteome: Secreted ER Calcium Modulated Protein (SERCaMP) assay (AID 1508630); note: % is set by controls: 0 for no effect and ±100 for the full control effect
Outline: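 The SH-SY5Y reporter protocol was run at 3 concentrations up to 38.3 uM (primary) or 11 concentrations (follow-up): 16 h compound, 100 nM thapsigargin for 4 h, then extracellular luciferase luminescence.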

[3] = Counterscreen qHTS for small molecule stabilizers of the endoplasmic reticulum resident proteome: GLuc-NoTag assay (AID 1508627);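 note: SH-SY5Y cells given compound then 100 nM thapsigargin to empty ER calcium; 0% = thapsigargin alone and -100% = DMSO vehicle control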
Outline: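 Counterscreen line: SH-SY5Y-GLuc-NoTag cells, treated with compound 19 hr before a 4 hr, 100 nM thapsigargin calcium depletion. Secreted Gaussia luciferase in the medium was measured by luminescence after coelenterazine was added (0.07x final), with cells unlysed.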

[4] = Confirmatory qHTS for small molecule stabilizers of the endoplasmic reticulum resident proteome: Secreted ER Calcium Modulated Protein (SERCaMP) assay (AID 1508628); note: nearly all actives have a fitted effect of over 40% in size; note: potency is the fitted concentration of half-maximal effect
Outline: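 GLuc-SERCaMP-expressing SH-SY5Y cells, pretreated 16 h with compound, are challenged with thapsigargin to empty ER calcium stores; after 4 h, coelenterazine is added directly to the medium and luminescence is imaged.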

[5] = Cell Viability qHTS for small molecule stabilizers of the endoplasmic reticulum resident proteome (AID 1508629); details: cell viability counter-screen, 100 nM thapsigargin for final 4 h;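 note: human SH-SY5Y neuroblastoma cells carrying the GLuc-SERCaMP reporter; compound exposure about 46 h in total before the viability read; % is set by controls: 0 for no effect and ±100 for the full control effect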
[6] = target: DNA repair nuclease/redox regulator APEX1 (Homo sapiens) (UniProt P27695); test: qHTS Validation Assay for Inhibitors of the Human Apurinic/apyrimidinic Endonuclease 1 (APE1) (AID 1705;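 note: TAMRA fluorescence gain over two minutes as APE1 cuts a quenched THF abasic duplex; % is set by controls: 0 for no effect and ±100 for the full control effect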)
Outline: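 Fluorogenic double-stranded THF abasic-site substrate (5'-TAMRA/3'-BHQ-2), 50 nM final. Enzyme preincubated with compound 15 min at room temperature, then substrate added. Kinetic fluorescence (ex 525/em 598 nm) read three times at 60 s intervals; activity taken as third-minus-first read difference.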

[7] = target: Endonuclease 4 (Escherichia coli (strain K12)) (UniProt P0A6C1); test: Counterscreen for APE1 Inhibitors: qHTS Validation Assay for Inhibitors of Endonuclease IV (AID 1708); note: % is set by controls: 0 for no effect and ±100 for the full control effect
Outline: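 The reaction buffer contained 50 mM Tris-HCl pH 7.5, 50 mM NaCl, 2 mM MgCl2, 1 mM DTT and 0.01% Tween-20. Incision of a 50 nM fluorophore/quencher THF substrate by 2 nM enzyme was measured kinetically.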

[8] = qHTS for differential inhibitors of proliferation of Plasmodium falciparum line 7G8 (AID 1815);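 note: potency is the fitted concentration of half-maximal effect; parasite growth measured after three days of incubation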
[9] = qHTS for differential inhibitors of proliferation of Plasmodium falciparum line GB4 (AID 1816); details: Potency: Plasmodium falciparum GB4 proliferation inhibition;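 note: potency is the fitted concentration of half-maximal effect; parasite growth measured after 72 h incubation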
[10] = qHTS for differential inhibitors of proliferation of Plasmodium falciparum line 3D7 (AID 1876); note: potency is the fitted concentration of half-maximal effect
[11] = qHTS for differential inhibitors of proliferation of Plasmodium falciparum line D10 (AID 1877);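 note: potency is the fitted concentration of half-maximal effect; parasites grown with compound for 72 h before DNA staining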
[12] = qHTS for differential inhibitors of proliferation of Plasmodium falciparum line Dd2 (AID 1882); details: Potency: Plasmodium falciparum Dd2 proliferation inhibition; note: potency is the fitted concentration of half-maximal effect; nearly all actives have a fitted effect of over 65% in size
Outline: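 RBC culture, 0.3% parasitemia / 2.5% Hct final; cpd added by pin tool in DMSO; 72 h, 37 C, 5% CO2; lysis buffer + SYBR Green I, o/n RT dark; FI 485/535; norm. to artemisinin 0.29 uM and DMSO.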

[13] = qHTS for differential inhibitors of proliferation of Plasmodium falciparum line W2 (AID 1883); details: Potency: Plasmodium falciparum W2 proliferation inhibition;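 note: potency is the fitted concentration of half-maximal effect; parasites grown with compound for 72 h before lysis and staining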
[14] = qHTS for differential inhibitors of proliferation of Plasmodium falciparum line HB3 (AID 1886); details: Potency: Plasmodium falciparum HB3 proliferation inhibition;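 note: potency is the fitted concentration of half-maximal effect; parasites grown with compound for 72 h before SYBR Green readout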
[15] = target: Ferritin light chain (Equus caballus) (UniProt P02791); test: qHTS Validation Assay for Identification of Novel General Anesthetics (AID 2323); note: % is set by controls: 0 for no effect and ±100 for the full control effect
Outline: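 Horse-spleen apoferritin (10 uM) in PBS with 50% saturated 1-aminoanthracene; compounds pin-transferred, 10 min at room temperature. Fluorescence read at 380/535 nm, normalized to free 1-AMA and 1-AMA/apoferritin values; four-parameter Hill fit.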

[16] = target: ATP-dependent DNA helicase Q1 (Homo sapiens) (UniProt P46063); test: qHTS Validation Assay for Inhibitors of RecQ-Like Dna Helicase 1 (RECQ1) (AID 2353);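 note: plate controls were DMSO vehicle for no effect and enzyme-free control for full effect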
Outline: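 RECQ1T1 50 nM; forked duplex (20 bp + 30-nt ss tails) 200 nM, ATP 2 mM final; pH 8.0, 2 mM MgCl2, 2.5 ug/ml poly(dI-dC); 15 min compound preincubation; discontinuous kinetic read over 2 h at RT.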

[17] = target: RecQ-like DNA helicase BLM (Homo sapiens) (UniProt P54132); test: qHTS Validation Assay for Inhibitors of Bloom's syndrome helicase (BLM) (AID 2364);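 note: plate controls were DMSO vehicle for no effect and enzyme-free control for full effect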
Outline: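 Forked 20-bp duplex substrate (200 nM, TAMRA/BHQ-2) plus 2 mM ATP added after 15 min compound preincubation with 50 nM enzyme, pH 8.0, poly(dI-dC) 2.5 ug/ml. Strand separation followed by fluorescence (525/598 nm) over 2 h, normalized to enzyme-free and DMSO controls.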

[18] = Quantitative high throughput screen for delayed death inhibitors of the malarial parasite plastid, 96 hour incubation (AID 488745); note: % is set by controls: 0 for no effect and ±100 for the full control effect; nearly all actives have a fitted effect of over 70% in size
Outline: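 Two-generation (96 h) exposure of luciferase-reporter P. falciparum in erythrocytes, 2% hematocrit, 0.1% parasitemia final, 37 C, 5% CO2, RPMI 1640 with 0.5% Albumax. Growth inhibition scored by reduced luminescence.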

[19] = Quantitative high throughput screen for delayed death inhibitors of the malarial parasite plastid, 48 hour incubation (AID 488752); note: potency is the fitted concentration of half-maximal effect; nearly all actives have a fitted effect of over 65% in size
Outline: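 Cultures: infected erythrocytes at final 2% hematocrit and 0.1% parasitemia in Albumax-supplemented RPMI. Parasites express integrated firefly luciferase. Incubation with compound lasts 48 h before luminescent detection of remaining reporter activity.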

[20] = target: M-phase phosphoprotein 8 (Homo sapiens) (UniProt Q99549); test: qHTS Validation Assay for Inhibitors for MPP8 Chromodomain Interactions with Methylated Histone Tails (AID 488949); note: potency is the fitted concentration of half-maximal effect; nearly all actives have a fitted effect of over 55% in size
Outline: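 MPP8 (50 nM) was pre-bound to 50 nM biotinylated H3(1-18)K9me3 peptide in PBS pH 7.4 with 0.01% Tween-20. Compounds were then added for 30 min at room temperature, and complex disruption was read by AlphaScreen with streptavidin donor and nickel-chelate acceptor beads.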

[21] = target: Transient receptor potential cation channel subfamily V member 1 (Homo sapiens) (UniProt Q8NER1); test: HTS Assay for Compounds that Act as Enhancers of the Vanilloid Receptor 1 (AID 488979); note: 0% is about no effect
Outline: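 Calcium influx kinetics via Fluo-8 (480/520 nm) in TRPV1-expressing cells, 2000/well cultured overnight at 35.5C. Compound-alone read 3 min (agonist phase), followed by EC20 capsaicin challenge for 2 min (enhancer phase).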

[22] = target: Thyrotropin-releasing hormone receptor (Homo sapiens) (UniProt P34981); test: qHTS for Small Molecule Agonists and Allosteric Enhancers of Human TRH Receptor: Validation Screen for Agonists (AID 493127;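 active = calcium activation more than 3 SD above the typical response in the agonist read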;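 note: intracellular calcium rise by fluo-8 fluorescence before TRH EC20 addition; 0% is about no effect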); details: TRH receptor agonist cell assay; at 2 µM; stronger effect = higher value
Outline: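 Kinetic fluorescence assay of agonist-induced calcium release: overnight-plated TRHR cells, room-temperature fluo-8 loading, baseline then compound addition with per-second reads.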

[23] = target: Galactokinase (Homo sapiens) (UniProt P51570); test: qHTS Validation Assay for Inhibitors of Human Galactokinase (GALK) (AID 493189); note: 0% is about no effect
Outline: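 GALK (5 nM) with 35 uM ATP and 100 uM galactose in HEPES pH 8.0 with MgCl2, NaCl, DTT and BSA. Reaction ran 1 h at room temperature. Residual ATP read by Kinase-Glo Plus luminescence.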

[24] = Validation screen for small molecules that induce DNA re-replication in SW480 colon adenocarcinoma cells (AID 504364); note: 0% is about no effect
Outline: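 Hoechst-stained SW480 nuclei, imaged at 405 nm excitation after 48 hr compound exposure, were counted for elevated DNA content as the re-replication signal.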

[25] = target: Lysosomal acid glucosylceramidase (Homo sapiens) (UniProt P04062); test: Glucocerebrosidase-p2 (AID 348; in the data active = potency below about 10 µM; note: potency is the fitted concentration of half-maximal effect); details: purified GBA, blue fluorogenic substrate, 40 min
Outline: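 Normal human glucocerebrosidase (0.2 nM) with blue fluorogenic substrate (80 uM final) in citrate/phosphate pH 5.9 with 10mM sodium taurocholate, 0.01% tween-20; 40 min RT, NaOH/glycine stop; fluorescence Ex 365/Em 440; AC50 from a titration from 0.6 nM upwards.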

[26] = AP1 Signaling Pathway (AID 357; active = well fitted curve in either direction with a large enough effect, not every such curve was filed as active)
Outline: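 In this screen, ME-180 cells in Opti-MEM with 0.5% dialyzed FBS received EC50 EGF and compound titrations for 5 h. AP-1 reporter beta-lactamase was detected via CCF4 ratio, giving AC50 for positive and negative modulators.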

[27] = target: Cytochrome P450 1A2 (Homo sapiens) (UniProt P05177); test: p450-cyp1a2 (AID 410; calls by dose curve;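 note: -100% = full effect of reference inhibitor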)
Outline: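 Read-out is luminescence from luciferin produced by CYP1A2 demethylation of Luciferin-ME (100uM, at Km). Detection reagent stopped the 60 min NADPH-dependent reaction; signals were normalized to 57 uM furafylline.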

[28] = NFAT Signaling Pathway (AID 444; active = well fitted curve in either direction with a large enough effect, not every such curve was filed as active); details: Jurkat NFAT-bla M1, carbachol, beta-lactamase ratio, 5 h; at 7.69 µM (top of the series)
Outline: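 Read-out: CCF4 FRET ratio (460 nm/530 nm) after 1 h RT dye loading, used for %activity and AC50 from titration series. Cells: Jurkat NFAT-β-lactamase/M1 line, treated with compound plus 1 uM carbachol for 5 h, 37 °C.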

[29] = Stat Signaling Pathway (AID 446; active = well fitted curve in either direction with a large enough effect, not every such curve was filed as active)
Outline: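 Overnight-plated ME-180 cells bearing a STAT Inducible Element beta-lactamase reporter; 5 h co-exposure to compound and 40 pM IL-6; values normalized to 300 pM IL-6 and 125 nM JAK inhibitor controls.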

[30] = target: Glucocorticoid receptor (Homo sapiens) (UniProt P04150); test: GR-EFC Redistribution (AID 451; calls by dose curve; note: potency is the fitted concentration of half-maximal effect); details: CHO-K1 GR-EFC translocation, beta-gal luminescence, 2 h
Outline: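 Translocation of GR-ED fusion to nuclear EA restores b-gal, read by luminescence after 1 h room-temperature detection. Engineered CHO-K1 biosensor cells, 1,000/well, exposed 2 h at 37 C to titrations up to 46 uM final.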

[31] = target: 3',5'-cyclic-AMP phosphodiesterase 4B (Homo sapiens) (UniProt Q07343); test: qHTS Assay for Inhibitors of PDE-IV (AID 607; active = well fitted activation curve with a large enough effect in the main read-out, with a control signal flat, not every such curve was filed as active; note: % of control where 0% means no effect)
Outline: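 Live HEK293 cells with a modified cyclic nucleotide-gated (CNG) channel report intracellular cAMP via membrane-potential dye fluorescence (ex 535/em 590 nm). Endogenous PDE-IV was targeted. Compounds were tested at up to 22.9 uM final; RO 20-1724 100 uM served as control.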

[32] = target: Cytochrome P450 3A4 (Homo sapiens) (UniProt P08684); test: qHTS Assay for Activators of Cytochrome P450 3A4 (AID 885); note: nearly all actives have a fitted effect of over 65% in size
Outline: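 Using 20nM recombinant human CYP3A4 in potassium phosphate (200mM), substrate Luciferin-PPXE at 25uM, luminescent luciferin detection followed a 60-min RT NADPH reaction; data scaled to 57 uM ketoconazole.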

[33] = qHTS Assay for Lipid Storage Modulators (AID 1519; calls by dose curve); details: Drosophila S3 cells, BODIPY lipid droplet/cell ratio, laser cytometry, cells loaded with oleic acid
Outline: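 Cells seeded at 5,000 per well were treated with compounds over a concentration series and loaded with oleic acid (400 uM, as added). Lipid droplet fluorescence (488 nm excitation, 500-530 nm channel) was read by laser-scanning cytometry and normalized to 20 uM Triacsin C.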

Sequence of Calcium and integrin-binding protein 1 (Homo sapiens) (Q99828 whole entry, looked up): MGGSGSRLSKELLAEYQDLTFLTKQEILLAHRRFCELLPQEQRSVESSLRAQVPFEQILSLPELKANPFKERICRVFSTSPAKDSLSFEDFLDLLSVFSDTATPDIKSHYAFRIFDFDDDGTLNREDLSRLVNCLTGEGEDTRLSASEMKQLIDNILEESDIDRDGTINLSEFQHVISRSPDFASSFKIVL
Sequence of RecQ-like DNA helicase BLM (Homo sapiens) (P54132 whole entry, looked up): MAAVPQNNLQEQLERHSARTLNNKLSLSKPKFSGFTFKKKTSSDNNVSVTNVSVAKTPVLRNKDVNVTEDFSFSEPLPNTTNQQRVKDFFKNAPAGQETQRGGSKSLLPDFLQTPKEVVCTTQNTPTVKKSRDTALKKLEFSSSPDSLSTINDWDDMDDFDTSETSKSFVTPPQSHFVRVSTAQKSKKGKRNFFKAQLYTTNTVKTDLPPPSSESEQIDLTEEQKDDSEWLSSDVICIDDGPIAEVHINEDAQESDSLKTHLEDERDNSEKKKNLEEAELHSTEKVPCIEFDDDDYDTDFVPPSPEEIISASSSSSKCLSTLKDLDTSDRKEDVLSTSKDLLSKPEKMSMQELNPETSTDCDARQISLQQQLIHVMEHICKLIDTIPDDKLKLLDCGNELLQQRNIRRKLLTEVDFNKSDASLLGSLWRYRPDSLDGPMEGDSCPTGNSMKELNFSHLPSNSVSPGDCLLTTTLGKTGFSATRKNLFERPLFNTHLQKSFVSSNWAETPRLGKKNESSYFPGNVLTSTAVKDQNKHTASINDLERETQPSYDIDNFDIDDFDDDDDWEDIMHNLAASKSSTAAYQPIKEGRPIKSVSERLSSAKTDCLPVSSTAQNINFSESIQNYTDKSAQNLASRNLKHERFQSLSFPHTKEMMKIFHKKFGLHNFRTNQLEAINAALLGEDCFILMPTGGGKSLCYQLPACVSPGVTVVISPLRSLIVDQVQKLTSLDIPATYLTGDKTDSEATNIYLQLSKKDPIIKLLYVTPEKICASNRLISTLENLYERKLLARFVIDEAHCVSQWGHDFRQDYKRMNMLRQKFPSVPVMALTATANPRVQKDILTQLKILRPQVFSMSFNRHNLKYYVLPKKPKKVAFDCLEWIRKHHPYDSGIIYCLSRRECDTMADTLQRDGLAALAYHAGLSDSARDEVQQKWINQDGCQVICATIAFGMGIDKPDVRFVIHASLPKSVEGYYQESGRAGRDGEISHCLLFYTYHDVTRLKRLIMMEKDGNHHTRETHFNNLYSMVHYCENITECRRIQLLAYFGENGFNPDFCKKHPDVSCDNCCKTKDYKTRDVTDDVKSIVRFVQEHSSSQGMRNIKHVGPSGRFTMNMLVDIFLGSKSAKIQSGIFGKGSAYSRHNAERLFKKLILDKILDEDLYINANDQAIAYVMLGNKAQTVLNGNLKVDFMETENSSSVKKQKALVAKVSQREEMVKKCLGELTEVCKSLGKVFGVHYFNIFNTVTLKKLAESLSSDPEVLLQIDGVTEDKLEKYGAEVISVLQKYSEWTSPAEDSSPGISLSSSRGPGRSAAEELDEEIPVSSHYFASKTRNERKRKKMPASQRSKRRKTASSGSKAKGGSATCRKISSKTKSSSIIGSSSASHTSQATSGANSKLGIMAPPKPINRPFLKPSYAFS
Sequence of M-phase phosphoprotein 8 (Homo sapiens) (Q99549 whole entry, looked up): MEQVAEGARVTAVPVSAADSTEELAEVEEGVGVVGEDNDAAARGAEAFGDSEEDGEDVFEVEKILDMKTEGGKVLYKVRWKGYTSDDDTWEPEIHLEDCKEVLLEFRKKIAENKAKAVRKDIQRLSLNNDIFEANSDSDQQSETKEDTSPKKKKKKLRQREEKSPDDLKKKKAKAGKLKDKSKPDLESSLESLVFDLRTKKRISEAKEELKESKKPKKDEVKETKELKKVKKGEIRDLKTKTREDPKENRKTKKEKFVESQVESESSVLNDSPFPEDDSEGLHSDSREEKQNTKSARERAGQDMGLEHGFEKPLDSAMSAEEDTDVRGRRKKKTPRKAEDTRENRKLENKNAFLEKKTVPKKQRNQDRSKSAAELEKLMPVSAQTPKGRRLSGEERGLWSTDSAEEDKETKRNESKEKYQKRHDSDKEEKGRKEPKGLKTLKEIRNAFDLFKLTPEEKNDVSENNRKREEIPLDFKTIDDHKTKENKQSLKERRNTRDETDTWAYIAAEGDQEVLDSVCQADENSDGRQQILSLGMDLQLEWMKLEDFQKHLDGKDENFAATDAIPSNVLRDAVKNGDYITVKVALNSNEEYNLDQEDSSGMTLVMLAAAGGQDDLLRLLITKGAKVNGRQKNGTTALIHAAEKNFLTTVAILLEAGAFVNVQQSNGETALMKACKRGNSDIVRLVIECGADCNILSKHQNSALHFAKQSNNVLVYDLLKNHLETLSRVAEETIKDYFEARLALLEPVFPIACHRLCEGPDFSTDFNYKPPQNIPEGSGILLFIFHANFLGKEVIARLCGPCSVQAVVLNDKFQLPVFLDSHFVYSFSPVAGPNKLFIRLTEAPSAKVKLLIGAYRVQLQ
Sequence of Ferritin light chain (Equus caballus) (P02791 2-175 limits assumed): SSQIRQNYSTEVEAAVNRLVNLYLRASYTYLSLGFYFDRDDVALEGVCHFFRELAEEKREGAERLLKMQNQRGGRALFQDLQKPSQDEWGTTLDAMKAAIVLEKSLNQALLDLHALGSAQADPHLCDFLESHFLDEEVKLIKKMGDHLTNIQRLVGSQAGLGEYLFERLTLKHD
Sequence of Cytochrome P450 1A2 (Homo sapiens) (P05177 whole entry, looked up): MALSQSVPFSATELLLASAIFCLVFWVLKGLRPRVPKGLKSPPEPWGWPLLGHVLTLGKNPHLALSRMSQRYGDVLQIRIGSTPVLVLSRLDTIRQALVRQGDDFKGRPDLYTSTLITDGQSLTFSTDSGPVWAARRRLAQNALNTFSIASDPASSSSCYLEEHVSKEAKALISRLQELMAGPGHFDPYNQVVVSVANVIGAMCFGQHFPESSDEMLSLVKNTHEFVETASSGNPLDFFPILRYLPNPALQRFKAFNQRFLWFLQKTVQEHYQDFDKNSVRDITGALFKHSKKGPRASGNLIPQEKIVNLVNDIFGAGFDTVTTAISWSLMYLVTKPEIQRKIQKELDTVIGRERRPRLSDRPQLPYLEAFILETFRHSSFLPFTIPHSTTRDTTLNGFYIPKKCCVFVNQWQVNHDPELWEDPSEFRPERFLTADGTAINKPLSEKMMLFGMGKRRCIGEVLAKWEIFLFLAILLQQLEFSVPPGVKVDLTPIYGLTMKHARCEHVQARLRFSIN
Sequence of Galactokinase (Homo sapiens) (P51570 whole entry, looked up): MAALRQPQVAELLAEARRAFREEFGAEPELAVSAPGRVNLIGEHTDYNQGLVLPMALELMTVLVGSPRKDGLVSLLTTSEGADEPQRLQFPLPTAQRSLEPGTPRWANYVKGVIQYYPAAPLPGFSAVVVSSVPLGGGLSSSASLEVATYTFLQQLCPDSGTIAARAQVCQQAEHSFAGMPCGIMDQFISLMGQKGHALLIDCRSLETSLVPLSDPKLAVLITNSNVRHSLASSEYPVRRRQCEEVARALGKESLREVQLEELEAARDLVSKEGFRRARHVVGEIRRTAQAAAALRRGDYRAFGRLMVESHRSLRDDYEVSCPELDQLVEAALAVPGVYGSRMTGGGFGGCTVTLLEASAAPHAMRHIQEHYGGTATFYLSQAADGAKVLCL
Sequence of Transient receptor potential cation channel subfamily V member 1 (Homo sapiens) (Q8NER1 whole entry, looked up): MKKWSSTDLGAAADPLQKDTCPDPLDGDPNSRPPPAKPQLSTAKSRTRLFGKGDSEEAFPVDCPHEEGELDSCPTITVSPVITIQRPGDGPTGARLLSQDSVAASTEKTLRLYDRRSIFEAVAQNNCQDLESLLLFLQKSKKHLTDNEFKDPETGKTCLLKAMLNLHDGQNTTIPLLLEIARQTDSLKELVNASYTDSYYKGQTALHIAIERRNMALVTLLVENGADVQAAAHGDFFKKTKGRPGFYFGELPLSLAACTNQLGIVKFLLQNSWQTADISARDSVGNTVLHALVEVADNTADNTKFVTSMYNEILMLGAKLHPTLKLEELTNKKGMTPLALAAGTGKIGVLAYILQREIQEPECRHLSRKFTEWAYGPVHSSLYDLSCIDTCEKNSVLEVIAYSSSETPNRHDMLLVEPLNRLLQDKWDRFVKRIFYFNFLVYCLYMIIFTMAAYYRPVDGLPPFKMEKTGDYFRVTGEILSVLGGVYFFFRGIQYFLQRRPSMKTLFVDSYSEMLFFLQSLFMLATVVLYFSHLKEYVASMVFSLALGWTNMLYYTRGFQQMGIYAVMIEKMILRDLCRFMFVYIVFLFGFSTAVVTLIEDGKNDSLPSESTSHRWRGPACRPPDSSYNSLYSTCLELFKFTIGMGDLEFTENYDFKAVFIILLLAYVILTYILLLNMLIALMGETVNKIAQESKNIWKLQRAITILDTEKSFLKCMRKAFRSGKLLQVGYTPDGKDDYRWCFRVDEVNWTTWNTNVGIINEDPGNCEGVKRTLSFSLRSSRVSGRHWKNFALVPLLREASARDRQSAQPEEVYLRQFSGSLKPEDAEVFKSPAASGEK
Sequence of ATP-dependent DNA helicase Q1 (Homo sapiens) (P46063 whole entry, looked up): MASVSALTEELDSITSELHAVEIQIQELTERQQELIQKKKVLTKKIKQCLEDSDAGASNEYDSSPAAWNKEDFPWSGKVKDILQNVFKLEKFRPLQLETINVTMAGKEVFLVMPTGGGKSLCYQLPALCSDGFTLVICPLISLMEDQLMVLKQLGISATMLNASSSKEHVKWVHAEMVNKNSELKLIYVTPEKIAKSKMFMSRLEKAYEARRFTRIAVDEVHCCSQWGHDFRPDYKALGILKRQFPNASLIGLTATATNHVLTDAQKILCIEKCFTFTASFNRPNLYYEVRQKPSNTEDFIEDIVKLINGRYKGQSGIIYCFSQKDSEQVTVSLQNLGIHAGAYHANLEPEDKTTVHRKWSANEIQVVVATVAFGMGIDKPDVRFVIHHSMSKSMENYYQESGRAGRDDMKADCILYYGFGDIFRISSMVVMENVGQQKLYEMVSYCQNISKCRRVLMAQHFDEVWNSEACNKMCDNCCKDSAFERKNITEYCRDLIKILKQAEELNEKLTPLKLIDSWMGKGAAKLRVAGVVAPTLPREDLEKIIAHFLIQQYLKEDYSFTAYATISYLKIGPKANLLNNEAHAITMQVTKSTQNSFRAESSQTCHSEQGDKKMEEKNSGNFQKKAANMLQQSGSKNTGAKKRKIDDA

Cc1cc(-c2nnc3n2CCCCC3)c(C)n1-c1ccc(C(C)(C)C)cc1
inactive: outcome [1]

COc1ccc(/C=C/C(=O)N2CC3C[C@@H](C2)Cn2c3cccc2=O)cc1OC
inactive: outcome [2]

S=P(c1ccccc1)(c1ccccc1)c1cnc2ccccn12
inactive: outcome [1]

O=C(O)[C@@H]1CSC(c2cccnc2)N1 (stereo partly specified)
inactive: outcome [3] | Potency [4] | max response [5] 25.6%

C=CCN1CCc2cccc3c2C1Cc1ccc(O)c(O)c1-3 (stereo unspecified)
inactive: Potency [6] | Potency [7] | Potency [15] | outcome [16] | outcome [17] | Potency [18] | outcome [21] | activation [22] -2.75% | outcome [23] | outcome [24]
active: Potency [8] 2.82 µM | Potency [9] 2 µM | Potency [10] 2.82 µM | Potency [11] 2 µM | Potency [12] 2.82 µM | Potency [13] 2.51 µM | Potency [14] 2 µM | Potency [19] 10.4 µM | Potency [20] 6.31 µM | Potency [4] 39.8 µM

COCC#CCN1CCCCC1c1cccnc1 (stereo unspecified)
inactive: outcome [2]

COc1cccc(CNc2ccc(S(=O)(=O)Nc3ccc4ccccc4c3)cc2)c1O
inactive: outcome [1]

c1cc(CN2CCCC3(CCNCC3)C2)ccn1
17.7%: max response ([33]; measured here: lipid channel max response)
11%: max response ([33]; measured here: cell count channel max response)
inactive: Potency [25] > 11.4 µM | outcome [26] | Potency [27] | activity change, negative = inhibition [28] -14.6% | outcome [29] | Potency [30] > 46 µM | Potency [31] | Potency [32] | activity change, negative = inhibition ([33]; at 57.5 µM (top of the series)) 4.72% | outcome [3] | max response [5] 27.2%
